# KDM5B inh: inhibitors of human KDM5B histone demethylase; Q9UGL1; KDM5B demethylase, FDH-coupled NADH fluorescence (FDH is formaldehyde dehydrogenase); Potency, µM (titrated, usually from 57.7 µM), hits mostly inhibitors; 220,000 tested, 2.6% active; note: potency is the fitted concentration of half-maximal effect; 0% is about no effect; nearly all actives have a fitted effect of over 70% in size
#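 Measured: NADH fluorescence change, 30 min, RT. System: KDM5BΔAP 200 nM final, H3K4me3 peptide, α-KG, Fe(II), ascorbate, NAD⁺ plus FDH, pH 7.5 HEPES. Compounds: titrated, 10 min pre-incubation with enzyme.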
# SNCA expr inhib: inhibitors of alpha-synuclein (SNCA) gene expression | Potency, µM (series often up to 57.2 µM), for the others: at the highest dose activity change, negative = inhibition, actives largely listed as inhibitors | 140,000 tested, 0.17% active | AID 1671194 | HEK-293 SNCA-luciferase knock-in, luminescence, 24 h;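 note: potency is the fitted concentration of half-maximal effect; plate controls were DMSO cells for no effect and cell-free wells for full effect; nearly all actives have a fitted effect of over 45% in size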
# IP6K1 inhibitor: blocks human inositol hexakisphosphate kinase 1 | activity change, % (series mostly up to about 58 µM) | IP6K1 kinase, ADP-Glo luminescence, 2 h; hits give low values | Q92551 | 140,000 tested, 0.81% active | AID 1645851; in the data active = activity change below about -25%; note: % is set by controls: 0 for no effect and ±100 for the full control effect
#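 ADP-Glo luminescence measures ADP made by human IP6K1 during a 2 h RT reaction with ATP/IP6 (mix at 1.3 mM/130 uM); top library doses 57.5 and 19.1 uM final.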
# SNCA viab count: reduces viability of HEK-293 SNCA reporter cells; HEK-293-SNCA-luc viability, GF-AFC fluorescence, 24 h; Potency, µM (series often up to 57.1 µM), without a hit: top-dose activity change, negative = cytotoxicity, hits mostly cytotoxic; 150,000 tested, 0.12% active;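 note: potency is the fitted concentration of half-maximal effect; 0% = DMSO-treated cells and -100% = medium-only wells without cells; nearly all actives have a fitted effect of over 30% in size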
#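 HEK-293-SNCA-luc cells (1500/well) plated 24 h, then exposed 24 h to a dilution series; GF-AFC added 30 min at 37C, fluorescence 405/540 nm; normalised to medium-only and DMSO wells, Hill fit.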
# * = called active by the depositor; i = inactive; ? = inconclusive; . = no result given; ! = not confirmed by another sample; [ ] = another dose, or the depositor's remark. Sampled rows, rich in hits. Any-hit rate of the full collection: about 2.8%. Unless noted, calls come from the whole dose curve; as a rule, active = well fitted curve in the direction sought with a large enough effect; inconclusive = small, poorly fitted or top-dose-only effect, or another doubt; inactive = no such curve, though single readings can be large; an effect the other way counts as inactive or inconclusive.
SMILES,KDM5B inh,SNCA expr inhib,IP6K1 inhibitor,SNCA viab count
COc1ccc(-c2cc3c(=O)n(CCNC(=O)c4sccc4C)ccn3n2)cc1,25µM*,25%,-3,-14%
N[C@@H](Cc1cc(I)c(Oc2ccc(O)c(I)c2)c(I)c1)C(=O)O,.,.,-34*,-27%
Cc1ccc(C(=O)N2CCCC3(C2)C(=NC2CCCC2)NC(=O)N3c2cccnc2)cc1 (centres undefined),i,39%,-9,2%
O=C(c1cc(C2CC2)nc2onc(C3CCNCC3)c12)N1CCC(F)CC1,i,-11%,-3,7%
CN(C)c1ccc(-c2nnc([C@H]3CCN(CC4CC4)C3)o2)cc1,32µM*,-12%[87.6 µM],5,-3%[87.6 µM]
CCCN1CCN(C(=O)c2ccc3c(c2)n(Cc2ccc(F)cc2)c(=O)c2ccnn23)CC1,22µM*,22%,7,-30%
CCOC(=O)c1ccc(NC(=O)c2nsc3ccccc23)cc1,?,-9%,-24,-30%
COc1ccccc1-c1ccc(CN2CCC(NC(=O)Cc3ccccc3)C2)cc1 (centres undefined),.,.,29,.
C[S+](=O)([O-])c1ccc(-c2cnc3[nH]cc(CC(=O)N4CCOCC4)c3c2)cc1,?,9%[87.6 µM],-13,-7%[87.6 µM]
CN1CCc2[nH]cnc2C12CCN(C(=O)c1cccc(-n3cccn3)c1)CC2,i,-15%,-4,-4%
CSc1cccc(NC(=O)NC(C)c2ccc(Cl)s2)c1 (centres undefined),i,.,.,.
CN(C)C[C@@H]1CN(c2ccccn2)C[C@H]1NC(=O)Cc1ccsc1,28µM*,27%,1,-5%
Cc1nc(N2CCC(NC(=O)c3cccc4[nH]ccc34)CC2)cc(C(F)(F)F)n1,28µM*,-9%,-15,-15%
O=C(c1nc(-c2ccc(F)cc2)c2cnccn12)N1CCOCC1,40µM*,5%[87.6 µM],0,0%[87.6 µM]
Cc1nnc(-c2cc(-c3ccc(N4CCOCC4)cc3)ccn2)n1C1CCCCC1,32µM*,8%[87.6 µM],-10,-13%[87.6 µM]
O=C(CCNc1c(-c2cccc(F)c2)nc2cnccn12)N1CCCC1,28µM*,-4%,7,?
CNc1ccc(C)cc1C(=O)N1CCN(C)C2(CCN(C)CC2)C1,20µM*,22%,-13,14%
COCCN[C@@H]1C[C@@H]2c3[nH]c4ccccc4c3C[C@@H](C(=O)OC)N2[C@H](c2cccc(OC)c2)C1,5.6µM*,-12%,-8,2%
COc1ccc(-c2cc(C(=O)NCc3c(C)cc(C)[nH]c3=O)c3c(c2)N(C)CCO3)cn1,35µM*,23%[87.6 µM],-20,-7%[87.6 µM]
COc1ccc(CN2C(=O)[C@H](OC)[C@@H]2C2=CCN(C(=O)c3ccnn3C)CC2)cc1,.,9%,16,-6%
COc1ccc(N2CCN(C(=O)c3nc(SC)ncc3Cl)CC2)cc1,i,3%,4,-9%
Cc1cccc(C)c1-c1nc(C(=O)NC2CC2)n2ccccc12,100µM*,-7%,-23,2%
CCOC(=O)CCCOc1cccn2c(=O)c(-c3cc(C)n(-c4cccc(C)c4)n3)c(C)nc12,28µM*,7%,19,-8%
O=C(O)c1ccc(-c2nc3ncccc3[nH]2)cc1,28µM*!,-10%[87.6 µM],7,13%[87.6 µM]
CC(=O)Nc1cccc(NC(=O)c2cc(C(C)C)nc3ccccc23)c1,i,.,.,.
SMILES,KDM5B inh,SNCA expr inhib,IP6K1 inhibitor,SNCA viab count
Cc1ccccc1-c1[nH]nc2ncc(-c3cnn(C)c3)nc12,32µM*,31%[87.6 µM],17,-12%[87.6 µM]
O=C(CCc1c[nH]c2ccccc12)N1CCC[C@H](n2c(=O)n(CC3CC3)c3cccnc32)C1,i,-4%,3,0%
CCOc1ccc(C(=O)Nc2ccc(N3CCCC3)nc2)cc1OC,i,.,.,.
O=C(c1ccc2nccn2c1)N1CCC(Cc2ccccc2)CC1,.,-38%[87.6 µM],18,6%[87.6 µM]
Cc1noc(C)c1CC(=O)N[C@@H]1CN(c2ccncn2)C[C@H]1CN(C)C,i,-1%,4,4%
N#Cc1ccc(C(=O)NC2CCN(c3cc(-c4ccc(Cl)cc4)[nH]n3)C2)cc1 (centres undefined),?,-3%,11,-7%
Cn1cccc1CN1CCC2(CC1)CC(=O)c1ccccc1O2,25µM*,143%[87.6 µM],3,0%[87.6 µM]
Cc1oc(C2CCN(C(=O)CCC(=O)n3nc(C)c4ccccc43)CC2)nc1C(=O)N1CCCC1,.,-16%,0,-6%
CNC(=O)c1ccc(-c2ccc(OC)nn2)cc1,.,.,-3,.
CC(=O)Nc1ccc(-c2csc(NC3CCCC3)n2)c(F)c1,i,.,.,.
O=C(NCc1cccnc1)c1ccc2c(c1)n(Cc1ccccc1)c(=O)c1ccnn12,28µM*,21%,35,-18%
